Measured values published in PubChem BioAssay (NCI).
The panel holds about 79,000 compounds, 15% with a hit somewhere; the sample as a whole holds those more often. A number with no mark means an inactive call. Activity calls are given as the source filed them. No stated cut-off is given here; in the data, active means growth inhibition above about 70%; inactive means the rest.

Legend:
[1] = NCI Yeast Anticancer Drug Screen. Data for the rad50 strain (AID 155);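 further: 0% = growth of vehicle-only cultures of the same strain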; details: S. cerevisiae rad50 strain growth inhibition, stronger effect = higher value
How it was run: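 Growth of the mutant yeast was measured after compound exposure and referenced to vehicle-treated cultures.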

[2] = NCI Yeast Anticancer Drug Screen. Data for the mec2-1 strain (AID 157); details: S. cerevisiae mec2-1 strain, stronger effect = higher value
How it was run: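 Readout is yeast growth inhibition, normalised to vehicle-treated controls, in the mec2-1 strain exposed to compound.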

[3] = NCI Yeast Anticancer Drug Screen. Data for the sgs1 mgt1 strain (AID 161);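 further: 0% = growth of cultures given vehicle only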; details: S. cerevisiae sgs1 mgt1 strain, stronger effect = higher value
How it was run: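 This yeast growth screen uses a strain with defined DNA-repair lesions; compound-treated growth is compared with vehicle-treated growth.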

[4] = NCI Yeast Anticancer Drug Screen. Data for the cln2 rad14 strain (AID 165);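 further: 0% = growth equal to vehicle treated cultures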; details: S. cerevisiae cln2 rad14 strain, stronger effect = higher value
How it was run: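 Relative to vehicle controls, growth inhibition of compound-treated cln2 rad14 yeast was recorded.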

[5] = NCI Yeast Anticancer Drug Screen. Data for the bub3 strain (AID 167); details: S. cerevisiae bub3 mutant strain, stronger effect = higher value
How it was run: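 Whole-cell yeast assay. The mutant strain was incubated with compounds, and growth inhibition was determined by comparison with vehicle-treated cells.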

[6] = NCI Yeast Anticancer Drug Screen. Data for the mlh1 rad18 strain (AID 175); details: S. cerevisiae mlh1 rad18 strain growth inhibition, stronger effect = higher value
How it was run: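 Test agents were incubated with a yeast strain of defined genotype (DNA damage repair defect). Inhibition of growth was derived by comparison with vehicle-exposed cultures.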

[7] = at 5.0 µM (retest, dose inferred, filed as 0.5)
[8] = at 50.0 µM (retest, dose inferred, filed as 5.0)

CC(C)CCCC(C)[C@H]1CCC(C2C[C@@H](O)[C@@H]3CC(O)[C@@H](O)C[C@]3(CO)C2=O)[C@]1(C)CCO (stereo not given in full)
growth inhibition [1, 7]: -14%
growth inhibition [1, 8]: 99% (active)
growth inhibition ([1]; at 50.0 µM): 92.5% (active)
growth inhibition [2, 7]: -13%
growth inhibition [2, 8]: 99% (active)
growth inhibition ([2]; at 50.0 µM): 92.5% (active)
growth inhibition [3, 7]: -6%
growth inhibition [3, 8]: 99% (active)
growth inhibition ([3]; at 50.0 µM): 91.7% (active)
growth inhibition [4, 7]: 13%
growth inhibition [4, 8]: 98% (active)
growth inhibition ([4]; at 50.0 µM): 90.2% (active)
growth inhibition [5, 7]: 4%
growth inhibition [5, 8]: 98% (active)
growth inhibition ([5]; at 50.0 µM): 91.6% (active)
growth inhibition [6, 7]: -10%
growth inhibition [6, 8]: 98% (active)
growth inhibition ([6]; at 50.0 µM): 92% (active)

CCCCCCCCCCCCCCNCc1ccccc1
growth inhibition [1, 7]: 99% (active)
growth inhibition [1, 8]: 97% (active)
growth inhibition ([1]; at 50.0 µM): 98.8% (active)
growth inhibition [2, 7]: 99% (active)
growth inhibition [2, 8]: 98% (active)
growth inhibition ([2]; at 50.0 µM): 98.5% (active)
growth inhibition [3, 7]: 99% (active)
growth inhibition [3, 8]: 97% (active)
growth inhibition ([3]; at 50.0 µM): 98.2% (active)
growth inhibition [4, 7]: 99% (active)
growth inhibition [4, 8]: 97% (active)
growth inhibition ([4]; at 50.0 µM): 97.5% (active)
growth inhibition [5, 7]: 99% (active)
growth inhibition [5, 8]: 97% (active)
growth inhibition ([5]; at 50.0 µM): 98.6% (active)
growth inhibition [6, 7]: 99% (active)
growth inhibition [6, 8]: 97% (active)
growth inhibition ([6]; at 50.0 µM): 97.5% (active)

CCC[CH2][Sn]1([CH2]CCC)[O]C(=O)CN=Cc2c(ccc3ccccc23)[O]1
growth inhibition [1, 7]: 47%
growth inhibition [1, 8]: 47%
growth inhibition ([1]; at 50.0 µM): 91.2% (active)
growth inhibition [2, 7]: 74% (active)
growth inhibition [2, 8]: 74% (active)
growth inhibition ([2]; at 50.0 µM): 94% (active)
growth inhibition [3, 7]: 38%
growth inhibition [3, 8]: 38%
growth inhibition ([3]; at 50.0 µM): 92.9% (active)
growth inhibition [4, 7]: 48%
growth inhibition [4, 8]: 48%
growth inhibition ([4]; at 50.0 µM): 92.6% (active)
growth inhibition [5, 7]: 53%
growth inhibition [5, 8]: 53%
growth inhibition ([5]; at 50.0 µM): 92.6% (active)
growth inhibition [6, 7]: 67%
growth inhibition [6, 8]: 67%
growth inhibition ([6]; at 50.0 µM): 91.7% (active)

COC(=O)c1ccc(OC)cc1
growth inhibition [1, 7]: 2%
growth inhibition [1, 8]: -1%
growth inhibition ([1]; at 50.0 µM): 49.9%
growth inhibition [2, 7]: 3%
growth inhibition [2, 8]: -3%
growth inhibition ([2]; at 50.0 µM): 3.4%
growth inhibition [3, 7]: -1%
growth inhibition [3, 8]: -4%
growth inhibition ([3]; at 50.0 µM): 49.8%
growth inhibition [4, 7]: -1%
growth inhibition [4, 8]: -7%
growth inhibition ([4]; at 50.0 µM): 20.7%
growth inhibition [5, 7]: 3%
growth inhibition [5, 8]: 2%
growth inhibition ([5]; at 50.0 µM): 69.1%
growth inhibition [6, 7]: 3%
growth inhibition [6, 8]: -3%
growth inhibition ([6]; at 50.0 µM): 16.2%

CC1C(c2ccc3c(c2)OCO3)c2cc3c(cc2OC1N1CCOCC1)OCO3 (stereo not given)
growth inhibition [1, 7]: 28%
growth inhibition [1, 8]: 49%
growth inhibition ([1]; at 50.0 µM): 21.3%
growth inhibition [2, 7]: 19%
growth inhibition [2, 8]: 36%
growth inhibition ([2]; at 50.0 µM): 7.3%
growth inhibition [3, 7]: 17%
growth inhibition [3, 8]: 38%
growth inhibition ([3]; at 50.0 µM): -18.1%
growth inhibition [4, 7]: 25%
growth inhibition [4, 8]: 27%
growth inhibition ([4]; at 50.0 µM): 3.7%
growth inhibition [5, 7]: 27%
growth inhibition [5, 8]: 28%
growth inhibition ([5]; at 50.0 µM): 18.7%
growth inhibition [6, 7]: 27%
growth inhibition [6, 8]: 46%
growth inhibition ([6]; at 50.0 µM): 20.3%

CCOC(=O)/C(=C/c1ccc2ccccc2c1)P(=O)(OCC)OCC
growth inhibition [1, 7]: -17%
growth inhibition [1, 8]: -15%
growth inhibition ([1]; at 50.0 µM): 76.6% (active)
growth inhibition [2, 7]: 6%
growth inhibition [2, 8]: -13%
growth inhibition ([2]; at 50.0 µM): 69.2%
growth inhibition [3, 7]: -6%
growth inhibition [3, 8]: -5%
growth inhibition ([3]; at 50.0 µM): 66.8%
growth inhibition [4, 7]: 10%
growth inhibition [4, 8]: 19%
growth inhibition ([4]; at 50.0 µM): 71.1% (active)
growth inhibition [5, 7]: 16%
growth inhibition [5, 8]: 9%
growth inhibition ([5]; at 50.0 µM): 75.5% (active)
growth inhibition [6, 7]: -18%
growth inhibition [6, 8]: -7%
growth inhibition ([6]; at 50.0 µM): 58%

CCCCCCCCCCCCOC(=O)C[n+]1cccc(C(=O)Nc2ccc(Cl)cc2)c1
growth inhibition [1, 7]: 76% (active)
growth inhibition [1, 8]: 98% (active)
growth inhibition ([1]; at 50.0 µM): 98.8% (active)
growth inhibition [2, 7]: 56%
growth inhibition [2, 8]: 99% (active)
growth inhibition ([2]; at 50.0 µM): 99.2% (active)
growth inhibition [3, 7]: 60%
growth inhibition [3, 8]: 98% (active)
growth inhibition ([3]; at 50.0 µM): 99% (active)
growth inhibition [4, 7]: 53%
growth inhibition [4, 8]: 99% (active)
growth inhibition ([4]; at 50.0 µM): 100% (active)
growth inhibition [5, 7]: 85% (active)
growth inhibition [5, 8]: 99% (active)
growth inhibition ([5]; at 50.0 µM): 98.8% (active)
growth inhibition [6, 7]: 88% (active)
growth inhibition [6, 8]: 99% (active)
growth inhibition ([6]; at 50.0 µM): 98.4% (active)

O=C(Nc1cc(Cl)cc(Cl)c1)OCCCl
growth inhibition [1, 7]: 53%
growth inhibition [1, 8]: 87% (active)
growth inhibition ([1]; at 50.0 µM): 90.8% (active)
growth inhibition [2, 7]: 32%
growth inhibition [2, 8]: 77% (active)
growth inhibition ([2]; at 50.0 µM): 93% (active)
growth inhibition [3, 7]: 36%
growth inhibition [3, 8]: 84% (active)
growth inhibition ([3]; at 50.0 µM): 93.8% (active)
growth inhibition [4, 7]: 24%
growth inhibition [4, 8]: 63%
growth inhibition ([4]; at 50.0 µM): 92% (active)
growth inhibition [5, 7]: 41%
growth inhibition [5, 8]: 88% (active)
growth inhibition ([5]; at 50.0 µM): 92.6% (active)
growth inhibition [6, 7]: 53%
growth inhibition [6, 8]: 93% (active)
growth inhibition ([6]; at 50.0 µM): 92.5% (active)

O=C(O)c1c2c(cc3c1CC1(Cc4cc5c(cc4C1=O)CCC5)C3)CCC2 (stereo not given)
growth inhibition [1, 7]: 67%
growth inhibition [1, 8]: 67%
growth inhibition ([1]; at 50.0 µM): 89.4% (active)
growth inhibition [2, 7]: 58%
growth inhibition [2, 8]: 58%
growth inhibition ([2]; at 50.0 µM): 87.5% (active)
growth inhibition [3, 7]: 57%
growth inhibition [3, 8]: 57%
growth inhibition ([3]; at 50.0 µM): 87.3% (active)
growth inhibition [4, 7]: 37%
growth inhibition [4, 8]: 37%
growth inhibition ([4]; at 50.0 µM): 88.7% (active)
growth inhibition [5, 7]: 42%
growth inhibition [5, 8]: 42%
growth inhibition ([5]; at 50.0 µM): 87.2% (active)
growth inhibition [6, 7]: 55%
growth inhibition [6, 8]: 55%
growth inhibition ([6]; at 50.0 µM): 86.5% (active)

NC(=O)NN=C1CSSC1
growth inhibition [1, 7]: 7%
growth inhibition [1, 8]: 48%
growth inhibition ([1]; at 50.0 µM): 96.2% (active)
growth inhibition [2, 7]: 4%
growth inhibition [2, 8]: 23%
growth inhibition ([2]; at 50.0 µM): 76.5% (active)
growth inhibition [3, 7]: 3%
growth inhibition [3, 8]: 34%
growth inhibition ([3]; at 50.0 µM): 58%
growth inhibition [4, 7]: -9%
growth inhibition [4, 8]: -6%
growth inhibition ([4]; at 50.0 µM): -3.8%
growth inhibition [5, 7]: 1%
growth inhibition [5, 8]: 2%
growth inhibition ([5]; at 50.0 µM): 77.8% (active)
growth inhibition [6, 7]: -1%
growth inhibition [6, 8]: 72% (active)
growth inhibition ([6]; at 50.0 µM): 94.2% (active)
